Only some compounds are listed: those with a hit (about 2.4% of all), similar ones and a draw of the others.
Pol eta inh-1 = qHTS for Inhibitors of Polymerase Eta; DNA polymerase eta (Homo sapiens), Q9Y253; recombinant Pol eta, fluorescent DNA replication assay; Potency, µM (doses to about 114 µM), inactives show at the highest dose activity change, negative = inhibition, hits mostly inhibitors; 1.2% of 390,000 active; AID 588591, 2011; further: potency means the concentration at half of the fitted maximal effect; on the % scale 0 is the no-effect control and ±100 the full control effect
Target sequence (Q9Y253 whole entry, looked up): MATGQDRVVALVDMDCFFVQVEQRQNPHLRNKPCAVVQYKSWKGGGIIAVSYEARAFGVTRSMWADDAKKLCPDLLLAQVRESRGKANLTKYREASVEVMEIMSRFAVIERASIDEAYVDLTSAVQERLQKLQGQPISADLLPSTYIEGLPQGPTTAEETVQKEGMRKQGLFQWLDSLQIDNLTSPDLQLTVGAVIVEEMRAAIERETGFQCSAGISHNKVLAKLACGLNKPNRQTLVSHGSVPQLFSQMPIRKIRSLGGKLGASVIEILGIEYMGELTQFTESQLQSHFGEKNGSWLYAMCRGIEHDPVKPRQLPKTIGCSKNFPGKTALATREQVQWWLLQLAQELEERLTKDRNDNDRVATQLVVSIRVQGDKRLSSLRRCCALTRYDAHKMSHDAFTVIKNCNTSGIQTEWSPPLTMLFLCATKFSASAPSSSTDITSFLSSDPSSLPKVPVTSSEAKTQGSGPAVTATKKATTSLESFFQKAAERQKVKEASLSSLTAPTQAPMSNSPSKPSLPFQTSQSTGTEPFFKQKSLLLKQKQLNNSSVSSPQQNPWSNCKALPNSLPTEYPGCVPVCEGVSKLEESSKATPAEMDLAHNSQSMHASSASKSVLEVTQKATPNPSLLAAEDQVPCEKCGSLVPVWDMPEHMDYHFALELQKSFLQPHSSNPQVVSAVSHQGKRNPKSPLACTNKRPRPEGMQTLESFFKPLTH
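Pol eta (10 nM) was preincubated with compounds for 15 min at room temperature, after which fluorescent replication substrate (50 nM final) was added to start the reaction. Fluorescence was read kinetically at 0 and 10 min.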
FEN1 inh = qHTS Assay for the Inhibitors of Human Flap endonuclease 1 (FEN1); P39748; Recombinant FEN1 flap cleavage, fluorescence, 15 min; Potency, µM (top dose mostly 114 µM), inactives show at the top dose activity change, negative = inhibition, most hits filed as inhibitors; 0.35% of 390,000 active; AID 588795, 2011; further: potency means the concentration at half of the fitted maximal effect; on the % scale 0 is the no-effect control and ±100 the full control effect; nearly all actives have a fitted effect of over 65% in size
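Enzyme 10 nM, 15 min RT preincubation with compound; start with substrate 50 nM final; reads at 0 and 15 min; qHTS titration, four-parameter Hill fit.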
Pol iota inh = qHTS for Inhibitors of Polymerase Iota; AID 588590, 2011; Pol iota fluorescent replication assay, 10 min; 1% of 390,000 active; DNA polymerase iota (Homo sapiens), Q9UNA4; Potency, µM (titrated, usually from 115 µM), inactives show at the top dose activity, negative = inhibition, usual class: inhibitors; further: potency means the concentration at half of the fitted maximal effect
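Fluorescent replication assay read twice, at 0 min and 10 min after adding 50 nM (final) substrate. Enzyme (10 nM) and compounds were first incubated 15 min at room temperature; enzyme-free buffer wells were negative controls.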
Pol kappa inh-1 = qHTS for Inhibitors of Polymerase Kappa; DNA polymerase kappa (Homo sapiens), Q9UBT6; purified Pol kappa, fluorescent DNA synthesis assay, 10 min; Potency, µM (highest dose often 107 µM), without a hit: at the top dose activity, negative = inhibition, actives largely listed as inhibitors; 0.53% of 400,000 active; further: potency means the concentration at half of the fitted maximal effect; on the % scale 0 is the no-effect control and ±100 the full control effect
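Fluorescent qHTS in 1536-well format: enzyme (10 nM) and compound sat 15 min at room temperature before 50 nM substrate (final) was added. Signal taken at 0 and 10 min; no-enzyme buffer wells were negative controls.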
WRN helicase inh = qHTS for Inhibitors of WRN Helicase; Bifunctional 3'-5' exonuclease/ATP-dependent helicase WRN (Homo sapiens), Q14191; WRN helicase unwinding, fluorescent forked duplex, kinetic; Potency, µM (highest dose often 114 µM), for inactives: at the top dose activity change, negative = inhibition, actives largely listed as inhibitors; 0.46% of 360,000 active; further: potency means the concentration at half of the fitted maximal effect; on the % scale 0 is the no-effect control and ±100 the full control effect; nearly all actives have a fitted effect of over 55% in size
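Kinetic fluorescence helicase assay: unwinding of a quenched forked DNA duplex (100 nM final) with 2 mM ATP final raises red fluorescence (525/598 nm). Compounds sat 15 min at room temperature with 20 nM WRN beforehand.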
POLB inh = qHTS Assay for Inhibitors of DNA Polymerase Beta. P06746. Pol beta primer extension/strand displacement, fluorescence kinetic. Potency, µM (doses to about 114 µM), for the others: at the highest dose activity change, negative = inhibition, most hits filed as inhibitors. 1.3% of 340,000 active; further: potency means the concentration at half of the fitted maximal effect; on the % scale 0 is the no-effect control and ±100 the full control effect
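Homogeneous kinetic assay of primer extension and strand displacement by 10 nM Pol beta, preincubated 15 min at room temperature with compound before 50 nM substrate (final) was added. Read at 0 and 10 min; four-parameter Hill fit.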
GALK confirm = Confirmation Assay for Inhibitors of Human Galactokinase (GALK). shares compounds with Pol eta inh-1. purified GALK, Kinase-Glo ATP depletion luminescence. Potency, µM (doses to about 115 µM), inactives show at the top dose activity, negative = inhibition, hits mostly inhibitors. 70% of 150 active. AID 2015, 2009
GALK redox cs = Confirmatory Assay for Inhibitors of Human Galactokinase (GALK): Phenol-HRP redox assay counterscreen; shares compounds with Pol eta inh-1; Phenol red-HRP H2O2 redox cycling, absorbance 600 nm; Potency, µM (top dose mostly 115 µM), without a hit: top-dose activity change, negative = H2O2 signal, actives largely listed as inhibitors; 40% of 150 active
HEK293 viability = Secondary Assay for Inhibitors of Human Galactokinase (GALK): HEK-293 Cell Viability Assay. AID 2547, 2010. shares compounds with Pol eta inh-1. Potency, µM (series often up to 46.1 µM), without a hit: top-dose activity change, negative = cytotoxicity, actives largely listed as inhibitors. HEK-293 viability, ATP luminescence (CellTiter-Glo), 24/48 h. 10% of 170 active; further: potency means the concentration at half of the fitted maximal effect; on the % scale 0 is the no-effect control and ±100 the full control effect
Pol kappa inh-2 = qHTS for Inhibitors of Polymerase Kappa: Confirmatory Assay for Cherry-picked Compounds; shares compounds with Pol eta inh-1; purified Pol-kappa, fluorescent strand-displacement substrate; Potency, µM, most hits filed as inhibitors; 76% of 920 active; further: potency means the concentration at half of the fitted maximal effect
Pol eta inh-2 = qHTS for Inhibitors of Polymerase Eta: Confirmatory Assay for Cherry-picked Compounds; AID 720502, 2013; Pol eta primer extension, TAMRA/BHQ fluorescence, 10 min; shares compounds with Pol eta inh-1; Potency, µM, hits mostly inhibitors; 64% of 2,600 active; further: potency means the concentration at half of the fitted maximal effect
* hit, by the source's call; [ ] = another dose, or the depositor's remark. The call rests on the fitted dose curve; in most records, active means well fitted curve in the direction sought with a large enough effect; inconclusive means small, poorly fitted or top-dose-only effect, or another doubt; inactive means no such curve, though single readings can be large; an effect the other way counts as inactive or inconclusive.

`COc1ccccc1C(CNC(=O)c1ccc(NS(=O)(=O)c2ccc(C(C)=O)cc2)cc1)N1CCCC1` (stereo not drawn) gave Pol eta inh-1 16µM*, FEN1 inh -6%, Pol iota inh 32µM*, Pol kappa inh-1 inconclusive, WRN helicase inh -13%[11.6 µM] and Pol eta inh-2 inconclusive.
`COc1ccc(OC)c(/C=C2\S/C(=N/NC(=O)c3ccc4ccccc4c3)NC2=O)c1` gave Pol eta inh-1 20µM*, FEN1 inh inconclusive, Pol iota inh -4%, Pol kappa inh-1 -21%, WRN helicase inh inconclusive, POLB inh 0% and Pol kappa inh-2 inconclusive.
For CCOc1cc(CO)cc(Br)c1OCC(=O)O the results were Pol eta inh-1 16µM*, FEN1 inh -2%, Pol iota inh inconclusive, Pol kappa inh-1 -34%, WRN helicase inh inconclusive and Pol eta inh-2 85*.
Cc1c(CCC(=O)O)c(=O)oc2c(C)c3occ(-c4ccc(Cl)cc4)c3cc12 was read as Pol eta inh-1 22µM*, FEN1 inh inconclusive, Pol iota inh 13µM*, Pol kappa inh-1 89µM*, WRN helicase inh 56µM*, POLB inh 22µM* and Pol eta inh-2 inconclusive.
COC(=O)c1nc2n(n1)C(c1cc(OC)ccc1OC)C(C(=O)Nc1ccc(C)cc1C)=C(C)N2 (stereo not drawn) was read as Pol eta inh-1 -3%, FEN1 inh 15%, Pol iota inh 6%, Pol kappa inh-1 -15% and POLB inh -4%.
For O=C(CSc1nc2ccccc2c(=O)n1Cc1ccco1)NCc1ccco1 the results were Pol eta inh-1 79µM*, FEN1 inh 6%, Pol iota inh 32µM*, Pol kappa inh-1 inconclusive, WRN helicase inh -33%[57.1 µM], POLB inh inconclusive and Pol eta inh-2 inconclusive.
`COc1ccc(C)cc1N1CC(C(=O)Nc2cccc(C(=O)NC3CC3)c2)CC1=O` (stereo not drawn) gave Pol eta inh-1 3% and WRN helicase inh 19%.
Screening COc1ccc(C(=O)NCc2ccc3c(c2)cc(C)n3C)cc1OC returned Pol eta inh-1 -11%, FEN1 inh -15%, Pol iota inh inconclusive, Pol kappa inh-1 -11%, WRN helicase inh -8% and POLB inh -1%.
Screening CCOc1ccc(NC(=O)CC2C(=O)N(c3ccc(F)cc3)C(=O)N2CCc2sccc2C)cc1 (stereo not drawn) returned Pol eta inh-1 -24%, FEN1 inh -15%, Pol iota inh 14%, Pol kappa inh-1 -22% and POLB inh -1%.
For Cc1cc(C)nc(NS(=O)(=O)c2ccc(Br)cc2)n1 the results were Pol eta inh-1 -13%, FEN1 inh 5%, Pol iota inh 42%, Pol kappa inh-1 -23%, WRN helicase inh 2% and POLB inh 4%.
Screening O=C(O)c1cccc(-n2cccc2/C=C\[N+](=O)[O-])c1 returned Pol eta inh-1 20µM*, FEN1 inh inconclusive, Pol iota inh inconclusive, Pol kappa inh-1 50µM*, WRN helicase inh inconclusive, POLB inh inconclusive and Pol eta inh-2 60*.
Cc1ccc(NC(=O)c2c(NC(=O)C(F)(F)F)sc3c2CCCCC3)cc1 was read as Pol eta inh-1 50µM*, FEN1 inh inconclusive, Pol iota inh inconclusive, Pol kappa inh-1 inconclusive, POLB inh inconclusive and Pol eta inh-2 inconclusive.
For CC(C(=O)OCC(=O)Nc1ncc(Cl)cc1Cl)N1C(=O)c2ccccc2C1=O (stereo not drawn) the results were Pol eta inh-1 inconclusive, FEN1 inh -12%, Pol iota inh 2%, Pol kappa inh-1 -3%, WRN helicase inh 0% and POLB inh -12%.
Screening O=C(Nc1ccc(N2CCOCC2)cc1N1CCOCC1)c1ccc([N+](=O)[O-])cc1 returned Pol eta inh-1 inconclusive, FEN1 inh 6%, Pol iota inh 25%, Pol kappa inh-1 -11%, WRN helicase inh -19% and POLB inh 18%.
Screening C=C1CCN(C(C)C(=O)OCc2cccc(C)c2)S(=O)(=O)c2ccccc21 (stereo not drawn) returned FEN1 inh -18%, Pol iota inh -6% and Pol kappa inh-1 -4%.
COCCN(C(=O)COC(=O)c1cc2c(s1)CCCC2)c1c(N)n(Cc2ccccc2)c(=O)[nH]c1=O was read as Pol eta inh-1 45µM*, FEN1 inh 0%, Pol iota inh 50µM*, Pol kappa inh-1 inconclusive, WRN helicase inh -16%[11.6 µM] and Pol eta inh-2 inconclusive.

High-throughput results from PubChem BioAssay.
